HttQ103 aggreg – qHTS Multiplex Assay to Identify Dual Action Probes in a Cell Model of Huntington: Aggregate Formation (GFP) | Potency, µM (titrated, usually from 46.1 µM), for inactives: at the highest dose activity change, negative = inhibition, actives largely listed as inhibitors | 220,000 tested, 1.1% active | PC12 HttQ103-GFP aggregates, Acumen cytometry, 40 h; note: % is set by controls: 0 for no effect and ±100 for the full control effect; nearly all actives have a fitted effect of over 60% in size
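Compounds (qHTS titration) were added to PC12 cells expressing an ecdysone-driven HTT exon 1 Q103–GFP fusion after induction with 100 nM tebufenozide. Aggregate formation was measured as GFP objects in cell lysates.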
HTT ATP protect – qHTS Multiplex Assay to Identify Dual Action Probes in a Cell Model of Huntington: Cytoprotection (ATP); PC12 HTT-Q103 induced, cytoprotection, ATP luminescence, 40 h; Potency, µM (highest dose often 56.4 µM), inactives show cytoprotection (ATP increase), most hits filed as activators; 230,000 tested, 0.14% active; AID 1471, 2008; note: % of control where 0% means no effect; nearly all actives have a fitted effect of over 45% in size
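PC12 cells with ecdysone-inducible HTT exon 1 Q103-GFP, induced with 100 nM tebufenozide and co-treated with library compounds in a dose series (1536-well, 1500 cells/well). Cytoprotection read as ATP content by ATPlite luminescence.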
ERK EGF inh – qHTS Assay for Inhibitors of the ERK Signaling Pathway using a Homogeneous Screening Assay; Stimulation with EGF. AID 1454, 2008. 130,000 tested, 0.41% active. Potency, µM (top dose mostly 11.5 µM), for inactives: at the highest dose activity change, negative = inhibition, usual class: inhibitors. HEK293-V1b, EGF-stimulated phospho-ERK AlphaScreen;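 note: plate controls were stimulated vehicle wells for no effect and unstimulated vehicle basal for full effect; nearly all actives have a fitted effect of over 55% in size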
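In this qHTS, HEK293 cells with stable type-1 vasopressin (V1b) receptor were exposed to compound at 37C for 30 min, stimulated 5 min with EGF at 25 nM, lysed, and probed for phospho-ERK by AlphaScreen.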
An asterisk follows results filed as active; ? = inconclusive; nt = no result shown; ! = not active in a repeat; [ ] = remark or other dose. Only some compounds are listed: those with a hit (about 1.4% of all), similar ones and a draw of the others. Calls come from the whole dose curve; as a rule, active = well fitted curve in the direction sought with a large enough effect; inconclusive = small, poorly fitted or top-dose-only effect, or another doubt; inactive = no such curve, though single readings can be large; an effect the other way counts as inactive or inconclusive. Potency is the fitted concentration of half-maximal effect.

SMILES	HttQ103 aggreg	HTT ATP protect	ERK EGF inh
COC(=O)[C@@]1(Cc2ccccc2)[C@H]2c3cc(C(=O)N(C)C)n(CCO)c3C[C@H]2CN1C(=O)c1ccccc1	nt	-44%	8%
CCc1ccccc1NC(=S)NCC1CCN(c2ccc(OC)cc2)C1 (configuration not stated)	-10%[9.22 µM]	-4%[10 µM]	14µM*
C(=C\CSc1nnnn1-c1ccccc1)/CSc1nnnn1-c1ccccc1	5%	4%	nt
OC(CNCC1CCCO1)Cn1c2ccc(Cl)cc2c2cc(Cl)ccc21 (configuration not stated)	10%	-79%	nt
COC1=C(Nc2ccccc2OC)C(=O)c2ccccc2C1=O	-44%[9.22 µM]	-24%[10 µM]	14µM*
COC(=O)C1=C2N(Cc3ccccc3)C(C)=C(C(=O)OC)C(c3ccccc3)N2C(=O)[C@](O)(C(=O)OC)C1 (some centres not stated)	nt	-8%[10 µM]	nt
Cc1ccc(S(=O)(=O)N[C@H](C(=O)O)C(C)C)cc1	nt	-15%[10 µM]	nt
Cc1cccc(N2CCN(C(c3cccs3)c3nnnn3C(C)(C)C)CC2)c1C (configuration not stated)	11µM*	11%[10 µM]	nt
O=C(CCl)Nc1cccn2ncnc12	20µM*	-73%	nt
CC1(OC(=O)c2cnc3ccccc3n2)C(=O)C=C2C=C(c3ccsc3)OC=C2C1=O (configuration not stated)	nt	20%	-12%
CC1=NN(c2ccccc2)C(=O)/C1=C\C=C\c1ccccc1	-1%[9.22 µM]	-10%[10 µM]	25µM*
COc1cccc(Oc2nnnn2-c2ccccc2)c1	7%	-27%	nt
COC(=O)CCCC1=CC2=C(c3ccccc3)C(=O)C(C)(OC(=O)C3CCCC3)C(=O)C2=CN1CCCOC(C)C (configuration not stated)	nt	-19%[10 µM]	nt
CCOc1cc(CNCc2ccncc2)cc(Br)c1OCc1ccccc1F	10µM*	-56%	nt
CC(C)(CO)N=C1NS(=O)(=O)c2cc([N+](=O)[O-])ccc21	10µM*	nt	0%
c1ccc(-n2nnnc2NCCCN2CCOCC2)cc1	18%	11%	nt
O=C(Nc1ccccc1Br)C(=O)N1CCCC1	-8%	21%[10 µM]	-3%
Cc1ccc2[nH]c3c(N4CCOCC4)ncnc3c2c1	?	-16%	nt
CCNc1nc(NCC)n2c(SCc3ccc(F)cc3)nnc2n1	2.5µM*	13%[10 µM]	nt
O=C(NNc1ccccc1[N+](=O)[O-])Nc1ccccc1	-1%	20%	nt
CCOC(=O)c1nc(N)c(C(=O)OCC)[nH]1	3.5µM*	-20%	nt
CC(C)C[C@@H](CC(=O)N[C@@H](CCC(=O)O)CC(=O)O)NC(=O)[C@@H]1CNCC[C@H]1NC(=O)C[C@H](CCCN)NC(=O)C[C@H](CO)NC(=O)[C@@H]1CCCC[C@H]1N	nt	-1%[1.9 µM]	-18%
COc1cc(C(=O)Oc2ccccc2/C=N/NC(=O)c2ccc(C)c(Cl)c2)cc(OC)c1OC	2.8µM*	-81%[10 µM]	2%
CC(CCC(=O)O)(c1cc(Br)c(O)c(Br)c1)c1cc(Br)c(O)c(Br)c1	nt	-13%[10 µM]	nt
CCNc1nc(NC(C)C)nc(N(C#N)CCOc2ccc(Cl)cc2Cl)n1	35µM*	-5%	nt
SMILES	HttQ103 aggreg	HTT ATP protect	ERK EGF inh
CCOC(=O)c1ccc(Nc2ncnc3ccccc23)cc1	-15%	13%	-7%
Cc1cc(C)c(NC(=O)CSc2nc3ccc(NC(=O)CSc4nnnn4-c4ccccc4)cc3s2)c(C)c1	10µM*	nt	9%
CCOC(=O)c1sc2nc(CN3CCCCC3)nc(Cl)c2c1C	17%	19%[10 µM]	3%
CN1/C(=C\C=Nc2cc(S(=O)(=O)N3CCOCC3)ccc2N2CCOCC2)C(C)(C)c2ccccc21	13%	2%[10 µM]	-5%
O=C(Nc1ccc(N2CCCCC2)c(Cl)c1)c1ccc(N2CCOCC2)c([N+](=O)[O-])c1	11µM*	-33%	nt
CCc1nc2cc(Cl)c(Cl)cc2nc1CC	8%[9.22 µM]	10%[10 µM]	2%[57.5 µM]
O=C1COC(c2ccccc2O)=NN1CCCN1CCCC1	nt	3%[10 µM]	nt
Cc1cc(/C=N/n2cnnc2)c(C)n1-c1ccc(OCc2ccc(Cl)cc2)cc1	2.5µM*	-63%	nt
CCC/C=C/C1C(=O)C2OC2C2(OCC(CC)(CC)CO2)C1CO (configuration not stated)	nt	-11%[10 µM]	nt
CN1CCN(c2ncc3nc(-c4cc(F)cc(F)c4)c(=O)n(CCc4ccccc4)c3n2)CC1	nt	-33%	nt
CCSc1oc(-c2cccs2)nc1S(=O)(=O)c1ccccc1	13µM*	-7%[10 µM]	6%
COc1ccc(O[C@H]2C=C[C@@H](c3ccccc3)O[C@H]2CO/N=C2/c3cc(OC)ccc3O[C@@H](c3cccc(OC)c3)[C@H]2O)cc1	nt	-2%[10 µM]	nt
CC(C)C[C@@H](CC(=O)N[C@@H](CCCN)CC(=O)N[C@@H]1CCCC[C@H]1C(=O)N[C@H](CC(=O)N[C@@H](CCC(=O)O)CC(=O)O)Cc1ccccc1)NC(=O)[C@@H]1CNCC[C@H]1N	nt	?	3%
CCCC(=O)NC(c1ccc(OC)cc1)c1ccc2cccnc2c1O (configuration not stated)	?	-64%[10 µM]	5%
O=C(Nn1cc(C(=O)Nc2ccccc2F)c2ccccc2c1=O)c1cnccn1	?	-31%	2%
CC(CC(O)C1OC1(C)C)C1CCC2(C)C3=CCC4C(C)(C)C(=O)CCC4(C)C3CC[C@@]12C (some centres not stated)	nt	-171%	3%
CC(C)(C)C1CCc2[nH]nc(C(=O)O)c2C1 (configuration not stated)	-8%	3.5µM*	nt
CN(Cc1ccco1)C(=O)c1c[nH]c2ccc(S(=O)(=O)Nc3ccc4c(c3)OCCO4)cc2c1=O	-7%	nt	11%
CN1CCN/C1=C(/C(Cl)=C(Cl)Cl)[N+](=O)[O-]	16µM*	-27%	2%
Cc1nn(-c2ccccc2)c(Cl)c1/C=C1\C(=O)N(C)C(=S)N1C	8%	22%[10 µM]	-1%
COc1cc2oc(=O)cc(-c3ccc(-c4cccc(N)c4)cc3)c2c(OC)c1OC	nt	-18%	nt
Cc1cc(NC(=O)Nc2ccc(N(C)C)cc2)c2cc(F)cc(F)c2n1	nt	-36%	-4%
O=c1ccn([C@@H]2O[C@H](COP(=O)(O)O)[C@@H](O)[C@H]2O)c(=O)[nH]1	nt	-47%	nt
CCN(CC)P(=O)(Nc1ccc(C)cc1Br)c1ccc(N(C)C)cc1NC(=O)c1ccco1 (configuration not stated)	35µM*	25%	5%
COc1c(C=O)c(=O)[nH]c2c(OC)cccc12	nt	?	-7%
SMILES	HttQ103 aggreg	HTT ATP protect	ERK EGF inh
COc1cc2c3nnc(-c4ccc(F)cc4)c-3cn(Cc3cccc(C)c3)c2cc1OC	-22%	0%[10 µM]	nt
CCCC[n+]1c(C)sc2cc(OC)ccc21	6%[9.22 µM]	-3%[10 µM]	-5%
C[n+]1c(/C=C/c2ccc3c(c2)OCO3)ccc2ccccc21	-6%	-30%	-2%
CC1=CC(=O)CC(C)(C)C1(O)/C=C/C(C)=C\C(=O)O (configuration not stated)	nt	16%[1.9 µM]	7%
O=C1C(Nc2ccccc2)=C/C(=N/S(=O)(=O)c2cccs2)c2ccccc21	6.3µM*	-94%[10 µM]	14µM*
Cc1cccc2sc(NC(=O)CN(C)S(=O)(=O)c3cccs3)nc12	16µM*	-15%	nt
c1ccc(CCc2nn3c(Cn4cnc5ccccc54)nnc3s2)cc1	-29%	7%	nt

Assay outcomes (PubChem BioAssay)
